Experiment [1] concerns the target Retinoic acid receptor alpha (Homo sapiens) (UniProt P10276). The experiment is described as follows: ATG_DR5_RAR_CIS: Attagene CIS-FACTORIAL HepG2 Assay for human Retinoic Acid Receptor Alpha (RARE), DR5 submotif (AID 2282934; active = hit-call score of the fitted dose curve at least 0.9, where 1 is the maximum; inactive = score below 0.9). Conditions: HepG2 Attagene cis-factorial RARE DR5 reporter, mRNA; actives raise or lower the signal. The essentials: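 Read-out: DR5-driven reporter transcript measured by RT-PCR, 6-FAM primer extension, HpaI digest and capillary electrophoresis. Human HepG2 liver cells carry transiently transfected cis-element reporter constructs; dosing lasts 24 h. Gain or loss of signal fitted against DMSO baseline.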

The target of experiment [2] is Hepatocyte nuclear factor 3-beta (Homo sapiens) (UniProt Q9Y261). The experiment is described as follows: ATG_FoxA2_CIS: Attagene CIS-FACTORIAL HepG2 Assay for human Forkhead box A2 (FOXA2) (AID 2282942; active = hit-call score of the fitted dose curve at least 0.9, where 1 is the maximum; inactive = score below 0.9). Particulars: HepG2 cis-reporter transcription factor activity, 24 h; actives raise or lower the signal. The method, boiled down:
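HepG2 transiently transfected with a multiplexed cis-promoter reporter library read endogenous FOXA2 activity. After 24 h compound exposure, reporter mRNA was quantified by RT-PCR, HpaI digestion and capillary electrophoresis. Bidirectional fit against DMSO.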

Experiment [3] in a line: ATG_FoxO_CIS: Attagene CIS-FACTORIAL HepG2 Assay for human Forkhead box O (FoxO) (AID 2282943; active = hit-call score of the fitted dose curve at least 0.9, where 1 is the maximum; inactive = score below 0.9). Conditions: HepG2 Attagene cis-reporter, FoxO element, mRNA; actives raise or lower the signal. The essentials: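 Read-out: fluorescence of 6-FAM-labelled reporter cDNA fragments resolved by capillary electrophoresis. Transiently transfected HepG2 cells were dosed for 24 h; activity fitted in both directions relative to DMSO controls.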

The nature of experiment [4]: ATG_GRE_CIS: Attagene CIS-FACTORIAL HepG2 Assay for human Glucocorticoid Response Elements (GRE) (AID 2282947; active = hit-call score of the fitted dose curve at least 0.9, where 1 is the maximum; inactive = score below 0.9). Conditions: HepG2 GRE cis-reporter, Attagene multiplex mRNA; actives raise or lower the signal. The method, boiled down: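 Transiently transfected HepG2 cells carrying GRE cis-reporter units (endogenous TF activity) dosed 24 h; reporter mRNA quantified by RT-PCR, 6-FAM labelling, HpaI digestion and capillary electrophoresis. Bidirectional fit versus DMSO baseline.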

The nature of experiment [5]: ATG_PBREM_CIS: Attagene CIS-FACTORIAL HepG2 Assay for human Phenobarbital-responsive Enhancer Module (PBREM) (AID 2282955; active = hit-call score of the fitted dose curve at least 0.9, where 1 is the maximum; inactive = score below 0.9). Conditions: HepG2 PBREM cis-reporter, Attagene multiplexed transcription; actives raise or lower the signal. The method, boiled down: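 HepG2 cells transiently transfected with multiple cis-regulated reporter units measure endogenous transcription factor activity; 24 h compound exposure. Reporter mRNA quantified by RT-PCR, fluorescent labelling, HpaI digestion and capillary electrophoresis; bidirectional fit versus DMSO.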

A short description of experiment [6]: ATG_RORE_CIS: Attagene CIS-FACTORIAL HepG2 Assay for human RAR-related Orphan Receptor Element (RORE) (AID 2282959; active = hit-call score of the fitted dose curve at least 0.9, where 1 is the maximum; inactive = score below 0.9). Conditions: HepG2 Attagene cis-factorial RORE reporter, mRNA; actives raise or lower the signal. The method, boiled down:
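HepG2 cells carrying transiently transfected cis-regulated reporter units; RORE-driven reporter mRNA quantified 24 h post-dosing by RT-PCR, 6-FAM primer extension, HpaI digestion and capillary electrophoresis. Bidirectional fit versus DMSO.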

Experiment [7] can be described thus: ATG_SREBP_CIS: Attagene CIS-FACTORIAL HepG2 Assay for human Sterol Regulatory Element Binding (SREBP) (AID 2282962; active = hit-call score of the fitted dose curve at least 0.9, where 1 is the maximum; inactive = score below 0.9). Particulars: HepG2 Attagene cis-factorial SREBP reporter, mRNA; actives raise or lower the signal. The essentials:
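Twenty-four hours after chemical dosing of transfected HepG2 cultures, reporter RNA was converted to cDNA, amplified, end-labelled with 6-FAM and resolved by capillary electrophoresis. Responses were fitted relative to DMSO.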

Experiment [8] can be described thus: ATG_M_32_TRANS: Attagene TRANS-FACTORIAL HepG2 Assay for M32 Transcription Factor (Internal Marker) (AID 2282984).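 Also: transcript level of a background control reporter unit measured by RT-PCR and capillary electrophoresis.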 Conditions: HepG2 Attagene TRANS M32 internal marker reporter. The method, boiled down: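 HepG2 cells transiently transfected with GAL4-UAS reporter units, dosed for 24 hours. Reporter mRNA quantified by RT-PCR, 6-FAM labelling, HpaI digestion and capillary electrophoresis; internal-marker signal fitted upward relative to DMSO.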

Experiment [9] can be described thus: ATG_NF_kB_CIS: Attagene CIS-FACTORIAL HepG2 Assay for human Nuclear Factor Kappa B (NF-kB) (AID 2282991; active = hit-call score of the fitted dose curve at least 0.9, where 1 is the maximum; inactive = score below 0.9). Particulars: HepG2 Attagene cis-factorial NF-kB reporter mRNA; actives raise or lower the signal. The method, boiled down: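 HepG2 cells transfected with cis-promoter-driven reporter units, so endogenous transcription factor activity is measured. Reporter mRNA quantified 24 h after dosing by RT-PCR and capillary electrophoresis, with bidirectional fitting against DMSO.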

Experiment [10] concerns the target human Retinoid X Receptor beta (RXRb), RXRB (gene 6257) (UniProt P28702). The experiment in a line: ATG_RXRb_TRANS: Attagene TRANS-FACTORIAL HepG2 Assay for human Retinoid X Receptor beta (RXRb) (AID 2283013). The essentials:
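Transfect HepG2 with GAL4-UAS multi-reporter constructs (chimeric NR-Gal4, TRANS format); dose compound 24 h; isolate RNA, RT-PCR, FAM primer extension, HpaI digest; quantify by capillary electrophoresis; positive direction vs DMSO.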

Experiment [11] is described as follows: TOX21_p53_BLA_p2_viability: Viability Assessment in the Tox21 HCT-116 p53 Agonism Beta-lactamase Assay, Phase 2 (AID 2283591).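 Also: compound exposure lasted 16 h at 37 °C; actives lower the ATP signal meaning cytotoxicity.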 The essentials:
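HCT116 p53-bla cells, 4000/well, dosed after 5 h plating (217-fold dilution of DMSO stocks) and incubated 16 h at 37C. Viability taken as cellular ATP by CellTiter-Glo luminescence after 30 min RT; signal loss marks cytotoxicity.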

For experiment [12], the target named is Cellular tumor antigen p53 (Homo sapiens) (UniProt P04637). The experiment is described as follows: TOX21_p53_BLA_p2_ratio: Tox21 HCT-116 p53 Agonism Beta-lactamase Assay, Ratio, Phase 2 (AID 2283592). The essentials: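 Human colon HCT116 cells with an inducible p53 beta-lactamase reporter are exposed to test chemicals for 16 h at 37C. Reporter induction is read as the 460/530 nm emission ratio after CCF4-AM loading, normalized to DMSO.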
Cellular tumor antigen p53 (Homo sapiens), sequence (P04637 whole entry, looked up): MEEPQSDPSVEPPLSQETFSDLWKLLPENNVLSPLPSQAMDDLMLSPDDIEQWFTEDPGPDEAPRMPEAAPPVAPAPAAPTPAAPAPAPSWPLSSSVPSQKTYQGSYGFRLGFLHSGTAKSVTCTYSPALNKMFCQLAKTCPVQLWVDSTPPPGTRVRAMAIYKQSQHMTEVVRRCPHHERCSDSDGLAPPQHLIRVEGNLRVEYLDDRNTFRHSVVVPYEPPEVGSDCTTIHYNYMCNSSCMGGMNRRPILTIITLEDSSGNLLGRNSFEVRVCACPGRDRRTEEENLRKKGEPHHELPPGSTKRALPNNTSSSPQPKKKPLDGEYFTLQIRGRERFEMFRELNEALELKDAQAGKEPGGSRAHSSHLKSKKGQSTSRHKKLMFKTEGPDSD

Experiment [13] in a line: TOX21_p53_BLA_p3_viability: Viability Assessment in the Tox21 HCT-116 p53 Agonism Beta-lactamase Assay, Phase 3 (AID 2283593).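 Also: cells exposed to compound for 16 h before reading.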 The method, boiled down:
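HCT116 cells, 4000/well, dosed 5 h after plating by pin transfer (217-fold dilution from DMSO stock) and incubated 16 h at 37C, 5% CO2. Viability read as ATP luminescence with CellTiter-Glo after 30 min at room temperature.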

Experiment [14] has as its target Cellular tumor antigen p53 (Homo sapiens) (UniProt P04637). The experiment is described as follows: TOX21_p53_BLA_p3_ratio: Tox21 HCT-116 p53 Agonism Beta-lactamase Assay, Ratio, Phase 3 (AID 2283596). The method, boiled down: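 HCT116 p53-bla cells (4000/well) given compound in DMSO (217-fold dilution) after 5 h, incubated 16 h at 37C. CCF4-AM substrate 2 h at room temperature; 460/530 nm emission ratio, gain fitted against DMSO.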

Experiment [15] has the same target. The experiment in a line: TOX21_p53_BLA_p5_ratio: Tox21 HCT-116 p53 Agonism Beta-lactamase Assay, Ratio, Phase 5 (AID 2283599). The method, boiled down: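 HCT-116 p53-bla cells (4000/well) plated 5 h, dosed with compound (217-fold DMSO dilution) for 16 h at 37 C; CCF4-AM substrate 2 h at room temperature. Activity is the 460/530 nm emission ratio (405 nm excitation), fitted in gain-of-signal direction versus DMSO.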

A short description of experiment [16]: TOX21_p53_BLA_p5_viability: Viability Assessment in the Tox21 HCT-116 p53 Agonism Beta-lactamase Assay, Phase 5 (AID 2283600). The method, boiled down: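 Seeded cells (4000/well) settle 5 h before compound addition. Plates then incubate 16 h at 37C, receive FRET substrate for 2 h, and finally CellTiter-Glo, with luminescence measured after a 30 min room-temperature incubation.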

The target of experiment [17] is Cellular tumor antigen p53 (Homo sapiens) (UniProt P04637). The experiment is described as follows: TOX21_p53_BLA_p4_ratio: Tox21 HCT-116 p53 Agonism Beta-lactamase Assay, Ratio, Phase 4 (AID 2283601). The essentials:
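HCT-116 p53 beta-lactamase reporter cells (4000/well) preincubated 5 h, then compound (217-fold dilution of DMSO stock) for 16 h at 37C. CCF4-AM substrate added 2 h at room temperature; 460/530 nm emission ratio fitted upward versus DMSO.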

Experiment [18] deals with Hepatocyte nuclear factor 4-alpha (Homo sapiens) (UniProt P41235). The experiment in a line: ATG_HNF4a_TRANS: Attagene TRANS-FACTORIAL HepG2 Assay for human Hepatocyte Nuclear Factor 4 alpha (HNF4a) (AID 2282982). Particulars: HepG2 HNF4a transactivation reporter, mRNA readout. The essentials:
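HepG2 cells transiently transfected with HNF4a-Gal4 chimera and GAL4-UAS reporter units, dosed for 24 h. Reporter mRNA measured by RT-PCR, fluorescent primer extension and capillary electrophoresis; gain-of-signal fitted relative to DMSO.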

Experiment [19] in a line: ATG_NFI_CIS: Attagene CIS-FACTORIAL HepG2 Assay for human Nuclear Factor I (NFI) (AID 2282989; active = hit-call score of the fitted dose curve at least 0.9, where 1 is the maximum; inactive = score below 0.9). Particulars: HepG2 cis-regulatory reporter, NFI response element transcription; actives raise or lower the signal. The method, boiled down: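 Reporter transcription driven by endogenous transcription factors in HepG2 cells; 24 h treatment. Quantitation by labelled RT-PCR fragments on capillary electrophoresis, gain- or loss-of-signal relative to DMSO.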

For experiment [20], the target named is human Peroxisome Proliferator-activated Receptor alpha (PPARa), PPARA (gene 5465) (UniProt Q07869). The experiment is described as follows: ATG_PPARa_TRANS: Attagene TRANS-FACTORIAL HepG2 Assay for human Peroxisome Proliferator-activated Receptor alpha (PPARa) (AID 2283001). The essentials:
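HepG2 cells transiently transfected with multiplexed GAL4-UAS reporters driven by exogenous chimeric NR-Gal4 proteins; reporter mRNA measured after 24 h dosing. Read-out by RT-PCR, 6-FAM labelling, HpaI digestion and capillary electrophoresis; gain of signal versus DMSO.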

Inconclusive results are not listed. Active and inactive are the calls of the source. The calls were made as follows, unless noted: active = hit-call score of the fitted dose curve at least 0.9, where 1 is the maximum; inconclusive = response in the unintended direction; inactive = score below 0.9.

human Peroxisome Proliferator-activated Receptor alpha (PPARa), PPARA (gene 5465), sequence (Q07869 whole entry, looked up, the tested form may be a part): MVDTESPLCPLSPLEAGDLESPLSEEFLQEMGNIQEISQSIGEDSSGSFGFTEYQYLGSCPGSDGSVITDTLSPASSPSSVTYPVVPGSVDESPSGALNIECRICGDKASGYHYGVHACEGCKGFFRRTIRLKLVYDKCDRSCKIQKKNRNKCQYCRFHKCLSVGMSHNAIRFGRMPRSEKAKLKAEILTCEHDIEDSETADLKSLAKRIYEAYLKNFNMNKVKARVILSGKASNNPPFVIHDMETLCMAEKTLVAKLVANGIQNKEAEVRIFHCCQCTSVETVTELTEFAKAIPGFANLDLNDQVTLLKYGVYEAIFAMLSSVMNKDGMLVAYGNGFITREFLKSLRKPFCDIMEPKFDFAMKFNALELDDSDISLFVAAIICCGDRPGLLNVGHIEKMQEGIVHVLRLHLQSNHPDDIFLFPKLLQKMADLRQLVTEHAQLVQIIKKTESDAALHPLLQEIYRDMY
Hepatocyte nuclear factor 3-beta (Homo sapiens), sequence (Q9Y261 whole entry, looked up): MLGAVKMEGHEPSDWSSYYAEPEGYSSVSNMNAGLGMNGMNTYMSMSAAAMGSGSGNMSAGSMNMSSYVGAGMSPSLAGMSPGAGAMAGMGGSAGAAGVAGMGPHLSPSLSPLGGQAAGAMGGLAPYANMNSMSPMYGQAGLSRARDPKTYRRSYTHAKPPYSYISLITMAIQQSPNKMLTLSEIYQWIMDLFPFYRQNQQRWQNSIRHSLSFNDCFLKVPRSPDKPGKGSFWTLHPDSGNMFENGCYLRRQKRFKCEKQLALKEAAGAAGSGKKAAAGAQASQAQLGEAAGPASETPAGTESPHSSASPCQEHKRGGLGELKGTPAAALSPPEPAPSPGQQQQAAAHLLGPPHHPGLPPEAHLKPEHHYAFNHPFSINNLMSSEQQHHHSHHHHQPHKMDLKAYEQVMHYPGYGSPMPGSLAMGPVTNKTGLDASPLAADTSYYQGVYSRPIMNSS
Retinoic acid receptor alpha (Homo sapiens), sequence (P10276 whole entry, looked up): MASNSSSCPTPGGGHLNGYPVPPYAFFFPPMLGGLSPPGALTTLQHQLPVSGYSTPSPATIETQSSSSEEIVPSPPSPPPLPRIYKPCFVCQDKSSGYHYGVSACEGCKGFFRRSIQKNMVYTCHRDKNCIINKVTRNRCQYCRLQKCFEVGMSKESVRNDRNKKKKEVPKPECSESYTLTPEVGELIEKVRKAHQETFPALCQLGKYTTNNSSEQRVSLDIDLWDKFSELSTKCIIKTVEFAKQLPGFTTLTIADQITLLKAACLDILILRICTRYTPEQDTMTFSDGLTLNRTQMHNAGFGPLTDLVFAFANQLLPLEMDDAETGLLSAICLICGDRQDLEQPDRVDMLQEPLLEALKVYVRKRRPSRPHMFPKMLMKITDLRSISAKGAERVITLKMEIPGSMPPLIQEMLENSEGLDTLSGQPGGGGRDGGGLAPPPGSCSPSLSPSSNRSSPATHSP
human Retinoid X Receptor beta (RXRb), RXRB (gene 6257), sequence (P28702 whole entry, looked up, the tested form may be a part): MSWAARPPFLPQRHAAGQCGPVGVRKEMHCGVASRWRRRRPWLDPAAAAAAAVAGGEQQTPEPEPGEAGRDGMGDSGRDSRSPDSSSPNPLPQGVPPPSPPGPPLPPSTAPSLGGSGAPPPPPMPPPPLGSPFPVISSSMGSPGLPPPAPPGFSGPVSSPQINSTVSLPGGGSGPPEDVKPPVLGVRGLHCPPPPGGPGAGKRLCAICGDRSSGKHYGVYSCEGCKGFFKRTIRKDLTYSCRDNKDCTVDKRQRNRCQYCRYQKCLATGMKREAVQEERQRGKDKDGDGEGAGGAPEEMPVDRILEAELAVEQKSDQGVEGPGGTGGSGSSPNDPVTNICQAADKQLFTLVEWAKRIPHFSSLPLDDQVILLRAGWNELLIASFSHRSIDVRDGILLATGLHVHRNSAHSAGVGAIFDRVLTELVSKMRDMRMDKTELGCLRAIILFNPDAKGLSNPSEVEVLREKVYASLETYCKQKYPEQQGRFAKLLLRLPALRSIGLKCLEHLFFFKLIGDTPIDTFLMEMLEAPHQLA
Hepatocyte nuclear factor 4-alpha (Homo sapiens), sequence (P41235 whole entry, looked up, the tested form may be a part): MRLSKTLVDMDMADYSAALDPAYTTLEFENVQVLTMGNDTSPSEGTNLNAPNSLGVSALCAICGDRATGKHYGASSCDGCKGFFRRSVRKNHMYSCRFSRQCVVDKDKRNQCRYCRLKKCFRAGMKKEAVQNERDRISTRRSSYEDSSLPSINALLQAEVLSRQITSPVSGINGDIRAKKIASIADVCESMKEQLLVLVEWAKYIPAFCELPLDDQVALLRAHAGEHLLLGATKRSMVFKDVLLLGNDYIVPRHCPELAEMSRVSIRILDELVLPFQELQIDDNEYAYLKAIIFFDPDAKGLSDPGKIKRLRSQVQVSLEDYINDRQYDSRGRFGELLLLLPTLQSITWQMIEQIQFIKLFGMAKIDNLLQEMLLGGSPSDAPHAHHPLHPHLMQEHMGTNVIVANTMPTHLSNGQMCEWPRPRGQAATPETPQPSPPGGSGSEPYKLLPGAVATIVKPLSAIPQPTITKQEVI

Turning to `CC(C)CC(=O)CC(C)CC(C)C` (configuration not stated), the molecule was called inactive in experiment [1], in experiment [2], in [3], in experiment [4], in [5] and in experiment [6]. In addition, the call in experiment [7], in [8], in experiment [9], in [10], in [11] and in experiment [12] was inactive. Moreover, the call in [13], in experiment [14], in [15], in [16] and in experiment [17] was inactive.

With `CN(C)N=Nc1ccccc1`, the molecule was called inactive in [2], in experiment [6], in [7], in experiment [18], in experiment [8] and in experiment [19]. For the same molecule, the molecule was classed as inactive in experiment [9], in [20], in experiment [10], in experiment [14], in [16] and in experiment [17].

With `CCCCCCCCCC/C=C/C1CC(=O)OC1=O` (configuration not stated), the call in experiment [2], in experiment [3], in experiment [4], in experiment [5], in [6] and in experiment [8] was inactive. The molecule was called inactive in experiment [9], in [20], in experiment [10], in experiment [11], in [12] and in [13]. Besides, the outcome in [14], in experiment [15], in experiment [16] and in experiment [17] was inactive.

For orientation: AC50 means the concentration giving half of the maximal activity seen. Take `CN(C)Cc1cc(C(C)(C)C)c(O)c(C(C)(C)C)c1`: the molecule was classed as inactive in experiment [1], in experiment [2], in [3], in experiment [4], in experiment [6] and in experiment [8]. The outcome in [11], in [13], in experiment [14] and in experiment [16] was inactive. The AC50 in experiment [7] is 43.1 µM (active); in [10], 1.67 µM (active).

In the case of `CCCCC(CC)COC(=O)CS` (configuration not stated), the molecule was called inactive in [1], in experiment [2], in experiment [4], in [7], in experiment [8] and in experiment [9]. Besides, the molecule was called inactive in [20], in experiment [10], in experiment [11], in experiment [12], in [13] and in experiment [14]. Also, the outcome in experiment [17] was inactive.

For the molecule `CC(=O)c1nccs1`, the result in experiment [1], in experiment [2], in experiment [3], in [4], in experiment [5] and in experiment [6] was inactive. For the same molecule, the result in experiment [7], in [18], in [8], in experiment [19], in experiment [10] and in experiment [12] was inactive. The result in [13], in experiment [14], in experiment [15] and in [17] was inactive.

For `O=C(c1ccccc1)c1ccccc1O`, the molecule was classed as inactive in experiment [1], in [2], in [3], in experiment [4], in [5] and in [6]. Moreover, the molecule was called inactive in [7], in [8], in [9] and in experiment [20]. The AC50 in [10] was 75.9 µM (active).

`Cc1ccnc(N)c1`: the call in experiment [1], in experiment [3], in [4], in experiment [5], in experiment [6] and in [8] was inactive. The molecule was classed as inactive in experiment [9], in experiment [10], in experiment [11] and in experiment [15].

The values above are taken from PubChem BioAssay (EPA / NIEHS).
